According to publication PMC5540273 (PLoS ONE, 2017):

How the values were obtained:
Conditions in all cases: concentration: 1 μM, replicates: in singlicate; n = 1
DAPK2 = tested on: DAPK2
DAPK3 = tested on: DAPK3
DCAMKL1 = tested on: T1, DCAMKL1
T1 construct: gene DCLK1

DCAMKL2 = tested on: T2, DCAMKL2
T2 construct: gene DCLK2

DCAMKL3 = tested on: T3, DCAMKL3
T3 construct: gene DCLK3

DDR1 = tested on: DDR1
DDR2 = tested on: DDR2
DLK = tested on: T4, DLK
T4 construct: gene MAP3K12

DMPK2 = tested on: T5, DMPK2
T5 construct: gene CDC42BPG

DMPK = tested on: DMPK
DRAK1 = tested on: T6, DRAK1
T6 construct: gene STK17A

DRAK2 = tested on: T7, DRAK2
T7 construct: gene STK17B

DYRK1A = tested on: DYRK1A
DYRK1B = tested on: DYRK1B
DYRK2 = tested on: DYRK2
EGFR = tested on: EGFR
EIF2AK1 = tested on: EIF2AK1
EPHA1 = tested on: EPHA1
EPHA2 = tested on: EPHA2
EPHA3 = tested on: EPHA3
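Note: KINOMEscan kinase panel screen.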

| Structure (SMILES) | %Inh (DAPK2) | %Inh (DAPK3) | %Inh (DCAMKL1) | %Inh (DCAMKL2) | %Inh (DCAMKL3) | %Inh (DDR1) | %Inh (DDR2) | %Inh (DLK) | %Inh (DMPK2) | %Inh (DMPK) | %Inh (DRAK1) | %Inh (DRAK2) | %Inh (DYRK1A) | %Inh (DYRK1B) | %Inh (DYRK2) | %Inh (EGFR) | %Inh (EIF2AK1) | %Inh (EPHA1) | %Inh (EPHA2) | %Inh (EPHA3) |
| --- | --- | --- | --- | --- | --- | --- | --- | --- | --- | --- | --- | --- | --- | --- | --- | --- | --- | --- | --- | --- |
| Cc1cccc(-c2nc(C)cc(Nc3ccncc3)n2)n1 [GSK257997] | 2% | 14% | 11% | 3% | 13% | 0% | 1% | 0% | 89% | 0% | 12% | 0% | 6% | 13% | 14% | 30% | 0% | 0% | 9% | 0% |
| Fc1cc(Cl)ccc1Nc1ccnc2cc(-c3ccc(CN4CCCCC4)o3)ccc12 [GW560116] | 0% | 25% | 0% | 14% | 0% | 27% | 36% | 36% | 0% | 0% | 33% | 0% | 0% | 0% | 9% | 27% | 0% | 43% | 6% | 33% |
| COc1ccc(Nc2nccc(-c3cccc(NC(=O)c4cc5cc(F)ccc5[nH]4)c3)n2)cc1 [GSK1229782] | 11% | 6% | 4% | 0% | 4% | 0% | 39% | 37% | 13% | 25% | 24% | 0% | 5% | 25% | 12% | 22% | 10% | 56% | 9% | 35% |
| Cc1cccc(-c2nc(-c3ccc(S(C)(=O)=O)cc3)sc2-c2ccnc(NCCc3ccccc3)c2)c1 | 15% | 0% | 5% | 0% | 8% | 98.1% | 79% | 0% | 10% | 16% | 0% | 10% | 0% | 51% | 0% | 0% | 1% | 0% | 0% | 9% |
| Fc1cc(Cl)ccc1Nc1ccnc2cc(I)ccc12 [GW551191] | 0% | 9% | 15% | 0% | 0% | 33% | 8% | 27% | 8% | 21% | 0% | 0% | 33% | 60% | 4% | 21% | 0% | 71% | 26% | 0% |
| Cn1ccc2ncnc(Oc3ccc(NC(=O)Nc4ccccc4)cc3)c21 | 0% | 0% | 23% | 0% | 0% | 63% | 74% | 0% | 0% | 0% | 0% | 0% | 6% | 40% | 0% | 3% | 22% | 7% | 0% | 0% |
| CS(=O)(=O)c1ccc(-c2nc3n(c2-c2ccncc2)CCC3)cc1 [SKF-105942] | 0% | 22% | 21% | 13% | 20% | 0% | 7% | 0% | 0% | 0% | 0% | 0% | 20% | 0% | 5% | 5% | 13% | 1% | 6% | 0% |
| Nc1ncnc2[nH]c(-c3ccccc3)nc12 [AH5015] | 0% | 27% | 11% | 0% | 13% | 0% | 13% | 21% | 0% | 0% | 5% | 0% | 46% | 15% | 68% | 25% | 100% | 16% | 23% | 0% |
| Cl.c1ccc(-c2n[nH]cc2-c2ccnc(-c3ccc(CN4CCOCC4)cc3)c2)nc1 [GW776245] | 12% | 4% | 38% | 16% | 12% | 0% | 34% | 0% | 9% | 0% | 0% | 20% | 0% | 0% | 0% | 34% | 0% | 7% | 6% | 1% |
| Cl.NC(=O)c1cccc(Nc2nccc(Nc3ccc(Oc4cccc(Cl)c4)c(Cl)c3)n2)c1 [GW659008] | 0% | 22% | 0% | 13% | 0% | 1% | 0% | 24% | 55% | 0% | 13% | 0% | 5% | 4% | 13% | 96.9% | 0% | 0% | 0% | 5% |
| O=c1cc(N2CCOCC2)nc2n(Cc3cccc(Cl)c3Cl)ccn12 [GSK2286295] | 7% | 15% | 5% | 0% | 20% | 0% | 0% | 0% | 0% | 3% | 0% | 0% | 14% | 30% | 21% | 20% | 0% | 0% | 4% | 18% |
| Cc1cc(-c2ccc3c(c2)CC[C@@H](N[C@@H](C)c2ccccc2)C3)cnc1N.Cl [GW412617] | 0% | 0% | 0% | 0% | 0% | 14% | 25% | 87% | 4% | 6% | 0% | 11% | 19% | 17% | 0% | 31% | 0% | 14% | 14% | 0% |
| COc1cc2ncn(-c3cc(OCC4CCCO4)c(C(N)=O)s3)c2cc1OC (stereo not drawn) [GSK204607] | 0% | 2% | 18% | 0% | 0% | 0% | 21% | 33% | 0% | 0% | 0% | 0% | 0% | 0% | 14% | 20% | 0% | 3% | 10% | 16% |
| COC(=O)c1c(-c2ccccc2)c2cc(C(=O)O)ccc2c(=O)n1Cc1ccccc1 | 0% | 0% | 5% | 4% | 26% | 92.6% | 63% | 0% | 0% | 12% | 0% | 0% | 7% | 32% | 0% | 0% | 0% | 0% | 3% | 15% |
| Cn1ccc2ncnc(Oc3ccc(Nc4nc5ccccc5[nH]4)cc3)c21 | 0% | 3% | 0% | 0% | 0% | 0% | 16% | 0% | 0% | 0% | 0% | 2% | 0% | 5% | 0% | 0% | 0% | 0% | 0% | 2% |
